The results in this text go back to PubChem BioAssay AID686978 (National Center for Advancing Translational Sciences (NCATS), 2013).

Screen size: about 420,000 compounds; about 64,000 (15%) were called active. Inconclusive results (about 27%) are left out. Calls come from the whole dose curve; as a rule, active = well fitted inhibition curve with a large enough effect; inconclusive = small, poorly fitted or top-dose-only effect; inactive = flat fitted curve, though single readings scatter. The list is a sample of the results. Entries that show only a call come without a potency.
Potency is the fitted concentration of half-maximal effect.

A short description of the test: qHTS for Inhibitors of human tyrosyl-DNA phosphodiesterase 1 (TDP1): qHTS in cells in absence of CPT. Note: nearly all actives have a fitted effect of over 55% in size. The note with it: DT40 Tdp1-/- hTDP1 cells, no CPT, ATP luminescence, 48 h; activity change, negative = growth inhibition: at 46.2 µM (top of the series). A digest of the protocol: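 Readout: luminescence from CellTiter-Glo after 30 min in the dark at RT. Cells: DT40 Tdp1-/- with stable hTDP1, 400/well. Exposure: compounds alone, ≥48 hr, 37 °C.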
Background: qHTS replaces the single test concentration by a dilution series.
As to `CCOC(=O)c1ccc(NC(=O)CNC(=O)c2ccco2)cc1`, the Potency result is “inactive”.
As for `O=C(O[C@H]1[C@H](Cc2ccccc2)NS(=O)(=O)[C@H]2C[C@@H]3C=C[C@]12O3)c1ccc([N+](=O)[O-])cc1`, the Potency result was “inactive”.
On the same count and under the same terms, with `Cc1nc2ccc(S(=O)(=O)NC(C(=O)NCc3ccccc3Cl)C(C)C)cc2s1` (stereo not drawn) the entry was “inactive”; with `O=C(CCCCn1c(=O)[nH]c2ccccc2c1=O)NCc1ccc2c(c1)OCO2`, “inactive”.
On the same count and under the same terms, with `O=C1CCC(=O)N(c2ccccc2)N1` the entry was “inactive”.
On the same count and under the same terms, with `N#C/C=C(/c1ccc(F)cc1)N1CCOCC1` the entry was “inactive”.
`Cc1n[nH]c(=O)n1-c1ccc(Oc2ccccc2)cc1`: the Potency entry was “inactive”.
Same read-out and setting: with `CCOC(=O)c1c(C)[nH]c(=S)c(C#N)c1-c1ccccc1` the entry was “inactive”; with `CN(C)c1ccc(C(CC(=O)O)C(=O)O)cc1` (stereo not drawn), “inactive”; with `CNC(=O)C1CCN(S(=O)(=O)c2c(C)noc2/C=C/c2cccc(C)c2)CC1`, “inactive”.
Regarding `COc1ccc(OC)c(S(=O)(=O)Nc2c(C)nn(C)c2C)c1`, the Potency result was “inactive”.
On the same count and under the same terms, with `O=C1c2cccc3cccc(c23)N1CN1CCN(c2ccccn2)CC1` the entry was “inactive”.
Regarding `COc1cc(OC)cc(-c2c(C#Cc3ccsc3)c3cc(-c4ccc(SC)cc4)ccc3n2C)c1`, the Potency entry was “inactive”.
On the same count and under the same terms, with `Cc1cc(C)cc(NC(=O)N2CCC(NC(=O)c3ccc(F)cc3)CC2)c1` the entry was “inactive”.
For the molecule `CC(C)c1ccc(C2C(C(=O)c3ccco3)=C(O)C(=O)N2CC2CCCO2)cc1` (stereo not drawn), the activity change, negative = growth inhibition was -77.9% (active).
In the case of `c1ccc(-c2cn3c(n2)CCc2ccc4cccnc4c2-3)cc1`, the Potency was 16.4 µM (active).
Same read-out and setting: next, `O=C(Cn1nnc(-c2ccc(CN3CCOCC3)cc2)n1)NC1CCCCC1`: “inactive”; `COCCNS(=O)(=O)c1cc(Br)ccc1OC`: “inactive”; `c1ccc(Cc2cc[n+](Cc3ccccc3)cc2)cc1`: 20.6 µM (active).
Same read-out and setting: with `CCCNC(=O)c1onc(CSc2ccc(F)cc2)c1C(=O)NC(C)C` the entry was “inactive”; with `Cc1cc(/C=C2/SC(=O)N(CC(=O)N3CCCC3)C2=O)c(C)n1C`, “inactive”.
For `COc1ccc(NC(=O)CCCN2C(=O)C(c3ccccc3)Oc3cccnc32)cc1` (stereo not drawn), the Potency entry was “inactive”.
Consider `CC(=O)N1CCc2cc(Br)cc(S(=O)(=O)CCC(=O)Nc3c(C)n(C)n(-c4ccccc4)c3=O)c21`, for which the Potency entry is “inactive”.
The same measure, in the same setting: with `CCN(C(=O)COC(=O)Cc1c(F)cccc1Cl)c1c(N)n(Cc2ccccc2)c(=O)[nH]c1=O` the entry was “inactive”.
Regarding `CCCCc1nc2ccc(F)cc2cc1C`, the Potency result was “inactive”.
On to `CC(C)(C)c1ccc(C(=O)Nc2ccc3c(c2)CCCN3C(=O)c2cccs2)cc1`, for which the Potency is 5.8 µM (active).
Consider `CCOc1ccc(S(=O)(=O)Nc2nccs2)cc1`, for which the Potency entry was “inactive”.
Still for that read-out and setting: with `Cc1ccc(-c2cc(C(=O)N3CCc4ccccc4C3)no2)cc1` the entry was “inactive”; with `CC(C)(C)NC(=O)C(=O)NN=C1CCCCCCC1`, “inactive”; with `O=C(C1CCCO1)N1CCN(C(=S)NC2CC2)CC1` (stereo not drawn), “inactive”.
The same measure, in the same setting: next, `CCOc1ccc(Br)cc1S(=O)(=O)N1CCC(C(=O)O)CC1`: “inactive”; `CCN(CC(=O)Nc1ccccc1C(F)(F)F)C(=O)C1CCN(C(=O)Nc2ccccc2)CC1`: “inactive”.
On the same count and under the same terms, with `COc1ccc(-c2nnc(-c3ccc4ccccc4c3)o2)cc1` the entry was “inactive”.
Consider `O=C(Cc1ccccc1Cl)N1CCN(c2ccccn2)CC1`, for which the Potency entry was “inactive”.
On to `CCC(C)N(C(=O)COC(=O)c1nc(Cl)ccc1Cl)C1CCS(=O)(=O)C1` (stereo not drawn), for which the Potency result was “inactive”.
The same measure, in the same setting: with `CCCCNC(=O)C(C)N(CCN(C)C)C(=O)CCCN1C(=O)NC(c2ccc(Cl)cc2)C(C(=O)OCc2ccccc2)=C1C` (stereo not drawn) the figure was 18.4 µM (active); with `COC(=O)c1scc(-c2ccc(C)cc2)c1S(=O)(=O)Nc1cc(Cl)c(OC)cc1OC`, 11.6 µM (active); with `CCOc1ccc(C(C)NC(=O)CN2C(=O)NC3(CCCCC3)C2=O)cc1OCC` (stereo not drawn), “inactive”.
Turning to `CC(=O)Nc1ccc(N2C(=O)C3C4CC(=O)C(c5ccccc54)C3C2=O)cc1` (stereo not drawn), the Potency entry is “inactive”.
On the same count and under the same terms, next, `COc1ccc(S(=O)(=O)N(C)C[C@H]2Oc3c(NC(=O)Nc4ccc5c(c4)OCO5)cccc3C(=O)N([C@H](C)CO)C[C@@H]2C)cc1`: 20.6 µM (active); `Cc1csc2ncc(C(=O)N(Cc3ccccc3)c3ccccn3)c(=O)n12`: “inactive”; `CCN1C(=O)/C(=C\N2CCOCC2)SC1=S`: “inactive”.
The same measure, in the same setting: next, `CSc1ccccc1OCc1cc(C(=O)N2C[C@H]3CC[C@H]2C3)no1`: “inactive”; `O=C(CN1C(=O)/C(=C\c2ccccc2F)SC1=S)Nc1nc2ccccc2s1`: “inactive”.
Same read-out and setting: with `CCOC(=O)c1c(C)[nH]c2c1-c1ccccc1C(=O)C2=O` the figure was 0.651 µM (active); with `CCOc1ccc(C(=O)c2cn(Cc3ccccc3OC)c3ccc(F)cc3c2=O)cc1`, 20.6 µM (active).
Regarding `CCOC(=O)CCCCCC(=O)Nc1ccc2c(c1)CC(=O)N([C@@H](C)CO)C[C@H](C)[C@@H](CN(C)Cc1ccccc1)O2`, the Potency result is “inactive”.
Same read-out and setting: with `CC1CCCN(Cc2nc3c(c(=O)n(C)c(=O)n3C)n2CC(=O)c2ccccc2)C1` (stereo not drawn) the figure was 16.4 µM (active).
Still for that read-out and setting: next, `CCOCCCNC(=O)C(NC(=O)CNC(=O)c1ccccc1)c1ccc(C)cc1` (stereo not drawn): “inactive”; `Cn1cc(Cl)c(C(=O)NNC(=S)Nc2cccc(Cl)c2)n1`: “inactive”.
For `CCC(CC)C(=O)N1CCN(c2cccc(C)c2C)CC1`, the Potency was 11.6 µM (active).
On the same count and under the same terms, next, `COc1cccc(NC(=O)N2CCN(C(=O)c3nsc4ccccc34)CC2)c1`: “inactive”; `CCOC(=O)N1CCC(NC(=O)C(C)n2c3ccccc3c3cnn(C)c(=O)c32)CC1` (stereo not drawn): “inactive”.
Turning to `CC/C(=N\NC(=O)c1c(C)nc2ccccn12)c1ccc(Cl)cc1`, the Potency entry was “inactive”.
Still for that read-out and setting: next, `COC(=O)c1ccc(NC(=O)C23CC4CC(C2)CC(n2cnc(Cl)n2)(C4)C3)cc1`: 16.4 µM (active); `Cc1cc(C)c(NC(=O)CS(=O)CC(=O)Nc2cccnc2)c(C)c1` (stereo not drawn): “inactive”; `COc1ccccc1-c1cc2nc(NCc3cccc(Cl)c3)ccn2n1`: 18.4 µM (active).
Same read-out and setting: next, `S=C(NCCc1ccccc1)N1CCCCC1`: “inactive”.
